Screening data as filed in PubChem.
Sampled rows, rich in hits. Any-hit rate of the full collection: about 3.4%.
SMARCA2 activ = SMARCA2 (BRM) function activators, primary screen, cell-based, luminescence, high throughput. activation, % at 9.1 µM. AID 652017, 2013. MG213 cells, MMTV-luciferase reporter, dexamethasone, overnight. hit rate 1% among 370,000; in the data active means activation above about 7.8%;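 further: 0% = vehicle wells and 100% = reference activator wells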
FXN GAA850 act = FXN promoter activators, primary screen, cell-based, luciferase luminescence, HEK293 lucGAA850. HEK293 lucGAA850 FXN promoter luciferase reporter, 24 h; percent of 10 µM SAHA response. activation, % at 6 µM. hit rate 0.56% among 360,000;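 active means activation above the average of all compounds screened plus 3 SD, cutoff fixed separately per campaign, cut at about 7.5% in these data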;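 further: 0% = DMSO wells and 100% = 10 µM SAHA wells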
GalR3 antagonist = GalR3 antagonists in HEK293 cells, primary screen, cell-based, fluorescence readout; Galanin receptor type 3 (Homo sapiens), O60755; HEK293 GalR3-CNG cAMP membrane potential fluorescence; galR3 body fused to GalR1 C-terminus; inhibition, % at 3 µM; hit rate 0.44% among 360,000;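 active means inhibition above the screen-wide average plus 3 SD, cut at about 13% in these data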;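 further: forskolin and galanin both at EC90 stimulate the cells; cAMP rise reported by CNG channel membrane potential dye signal; 0% = forskolin plus galanin with DMSO and 100% = forskolin alone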
Target sequence (O60755 1-299 limits assumed): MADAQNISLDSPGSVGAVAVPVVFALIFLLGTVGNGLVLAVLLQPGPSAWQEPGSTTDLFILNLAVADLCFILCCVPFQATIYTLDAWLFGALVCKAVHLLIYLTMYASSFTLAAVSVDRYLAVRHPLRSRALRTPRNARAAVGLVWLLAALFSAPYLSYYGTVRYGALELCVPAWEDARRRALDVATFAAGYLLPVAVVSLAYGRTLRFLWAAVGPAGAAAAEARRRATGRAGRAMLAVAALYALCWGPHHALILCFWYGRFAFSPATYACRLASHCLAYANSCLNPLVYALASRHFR
NR2F2 inh = NR2F2 transcriptional activity inhibitors, primary screen, cell-based, luciferase reporter, HEK293T, luminescence; HEK293T NGFI-A luciferase reporter; inhibition, % at 8.6 µM; hit rate 0.7% among 370,000; AID 686940, 2013;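 active means inhibition above a per-plate cutoff, mean inhibition of test wells between control levels plus 3 SD, cut at about 38% in these data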;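 further: cells cotransfected with COUP-TFII expression vector driving the NGFI-A reporter; 0% = median of COUP-TF2 test wells and 100% = reporter-only cells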
Gli-Sufu antag = Gli-Sufu pathway antagonists, primary screen, luciferase luminescence, Sufu-KO-LIGHT cells, uHTS. Sufu-KO-LIGHT fibroblasts, Gli luciferase reporter luminescence. inhibition, % at 5 µM. hit rate 0.74% among 340,000. AID 588413, 2011;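 active means inhibition above about 55%, limit read from the data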;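 further: 0% = DMSO-treated cells and 100% = wells with medium but no cells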
Cardio protect = cardioprotection against H2O2-induced cell death, primary screen, uHTS, H9c2 cells, ATPLite luminescence; H9c2 cardiomyocytes, H2O2 injury protection, 2 h; protection from H2O2 cell death, % at 20 µM; hit rate 0.63% among 360,000; AID 588492, 2011;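 active means compounds giving at least 50% protection of heart cells from peroxide-induced death in the single-dose screen, raw or plate-pattern-corrected value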;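 further: 0% = DMSO wells with peroxide and 100% = DMSO wells without peroxide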
SMARCA2 act conf = SMARCA2 (BRM) function activators, confirmation, cell-based, luminescence, triplicate | shares compounds with SMARCA2 activ | MG213 cells, MMTV-luciferase with dexamethasone, overnight; MG213 cells expressing E1A, Rb sequestered; DMSO wells 0%, reference activator 100% | activation, % at 9.1 µM | hit rate 30% among 3,500 | AID 652260, 2013;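 active means activation above its plate's cutoff, the mean activation of tested wells plus 3 SD, cut at about 7.9% in these data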
GAL4-VP16 Luc = GAL4-VP16 luciferase reporter activation, counter-screen for SMARCA2 (BRM) activator project, cell-based, pG5luc, luminescence, high throughput; hit rate 41% among 3,500; activation, % at 9.1 µM; AID 686939, 2013; shares compounds with SMARCA2 activ; HEK293 GAL4-VP16 pG5luc reporter; scaled: DMSO wells 0%, SAHA wells 100%;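 active means activation above the solvent-only control well mean plus 3 SD, averaged across control plates, cut at about 5.2% in these data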
The depositor's hits bear a star; / = no result given.

SMILES	SMARCA2 activ	FXN GAA850 act	GalR3 antagonist	NR2F2 inh	Gli-Sufu antag	Cardio protect	SMARCA2 act conf	GAL4-VP16 Luc
Cc1ccc(S(=O)(=O)N(C)C[C@@H]2Oc3ccc(NS(=O)(=O)c4ccccc4)cc3CC(=O)N([C@@H](C)CO)C[C@H]2C)cc1	-1	1	0	-2	-18	1	/	/
Cc1nc2ccc(C(=O)N/N=C/c3cc([N+](=O)[O-])ccc3O)cc2[nH]1	-2	1	-8	-4	-3	10	/	/
COCC(C)NC(=O)NC(=O)c1ccc(Cl)cc1 (centres undefined)	1	2	-9	5	-14	-6	/	/
Cn1c(CCC(=O)O)nc2cc(S(=O)(=O)N3CCCCC3)ccc21	11*	1	-4	-5	-3	6	0	0
CC(=O)c1cccc(NC(=O)CCc2nnc3ccc(N4CCOCC4)nn23)c1	-4	1	-6	-21	-3	-4	/	/
CCn1nc(C)cc1C(=O)N1CCc2c([nH]c3ccccc23)C1c1cc(F)ccc1F (centres undefined)	9.0*	3	-2	-24	-1	0	4	6.3*
CCCC#Cc1ccc(CC[C@H]2O[C@H]3CC[C@@H](CO)O[C@H]3C[C@H]2NC(=O)CN2CCOCC2)cc1	-1	/	/	6	/	/	/	/
O=C(CBr)N1CCc2ccccc2C(c2ccccc2)C1 (centres undefined)	7	4	3	-21	6	-2	/	/
COc1ccc(Nc2nc(OC)nc(OC)n2)cc1	0	4	-4	-26	-13	5	/	/
Nc1nc2c(ncn2[C@@H]2O[C@H](CNCC3=Cc4cc(O)ccc4OC3)[C@@H](O)[C@H]2O)c(=O)[nH]1	6	/	-5	0	/	1	/	/
Cc1cccc(NC(=O)c2ccc(NCC3CCCO3)c([N+](=O)[O-])c2)c1 (centres undefined)	8.1*	6	5	-6	-6	2	1	3
CC(=O)Nc1ccc(-c2ccnc3c2CC(C(=O)NCc2cccc(Cl)c2)O3)cc1 (centres undefined)	-3	-3	4	-57	/	16	/	/
COCc1[nH]nc2c1C(c1ccc(F)cc1)N(Cc1ccccc1)C2=O (centres undefined)	-5	/	-7	4	/	/	/	/
C#CCN(Cc1ccco1)C(=O)c1nnc2c3ccccc3n(S(=O)(=O)c3ccc(C)cc3)c2n1	-3	/	-7	25	/	/	/	/
COC(=O)C1CN(Cc2cn(Cc3ccc(Cl)cc3)nn2)CCS(=O)(=O)N1Cc1ccccc1 (centres undefined)	-6	/	/	3	/	/	/	/
Cc1c(NC(=O)c2ccco2)cccc1-c1nc2cccnc2s1	-2	0	/	-19	-12	0	/	/
COc1ccc(S(=O)(=O)N2CCOCC2)cc1NC(=O)Cc1sc(C)nc1-c1ccc(F)cc1	-1	1	-4	-8	3	5	/	/
COc1ccc(-c2csc3nc(C)n(-n4cccc4)c(=O)c23)cc1OC	9.1*	-4	3	3	-2	2	-2	2
O=C(OCC#CCSc1nnc(-c2ccc(F)cc2)o1)c1ccc(F)cc1	/	/	/	-4	/	/	/	/
COc1ccc(CNC(=O)CSc2nnnn2C)cc1OC	8.5*	1	-3	10	-7	-8	2	1
Nc1ccccc1C(=O)NN=Cc1cccc([N+](=O)[O-])c1	9.1*	/	-6	-35	/	-15	15*	3
c1ccc(Cn2c(SCC3CCCCC3)nnc2-c2cccnc2)cc1	-6	/	/	24	/	/	/	/
O=C1SC(Cc2ccccc2)C(=O)N1c1ccccc1 (centres undefined)	8.3*	4	-5	-4	5	-10	-4	0
Cc1ccc(C)c(NC(=O)CSc2nccn2Cc2ccco2)c1	4	2	-2	-11	-18	-1	/	/
Cc1cccc(NC(=O)[C@@H]2CC(=O)O[C@@H]2c2ccccc2)c1C	-3	/	/	2	/	/	/	/
SMILES	SMARCA2 activ	FXN GAA850 act	GalR3 antagonist	NR2F2 inh	Gli-Sufu antag	Cardio protect	SMARCA2 act conf	GAL4-VP16 Luc
Cc1ccc(C(=O)Nc2ccccn2)cc1S(=O)(=O)N1CCOCC1	-1	2	0	-11	-13	6	/	/
Cc1nc2c(ccc3nc(NC(=O)Cc4ccccc4)sc32)s1	10*	1	0	-47	-24	12	7	4
O=C(Nc1ccccn1)C(=O)N1CCCCC1	8.2*	1	-5	-11	-10	1	4	2
Cc1nccc(-c2cc(-c3ccc(Cl)cc3Cl)no2)n1	16*	2	-4	-25	-68	-21	14*	3
C[C@@H]1COc2cc(N3CCC[C@@H]3CO)ccc2S(=O)(=O)N1	-1	/	0	5	/	/	/	/
CC(=O)c1ccc(N2CCN(C(=O)/C=C/c3ccc(S(=O)(=O)N4CCOCC4)cc3)CC2)cc1	1	1	1	8	27	-7	/	/
Clc1ccc(C=Cc2ccccn2)cc1	19*	4	-5	-48	-80	-10	6	8.0*
C=CCn1c(SCC(=O)Nc2ccccc2-c2ccccc2)nnc1-c1ccc(Cl)cc1	-7	/	/	0	/	/	/	/
CC(NC(=O)COC(=O)c1ccc(N2CCCC2=O)cc1)c1ccc(F)cc1 (centres undefined)	9.4*	2	-1	-6	-7	8	-3	2
O=C1c2ccccc2NC(c2ccccc2Br)N1CCCN1CCOCC1 (centres undefined)	8.1*	1	-3	-6	8	7	1	-2
COc1cccc(NC2=Nc3cccc4cccc2c34)c1	-3	3	-4	-14	-11	-10	/	/
Cc1ccc(-c2noc(CN3CCCCC3)n2)cc1	8.3*	3	-3	-11	-101	-6	4	9.1*
O=C(CSc1nnc(-c2ccncc2)n1-c1ccccc1)Nc1cccc2ccccc12	3	/	/	12	/	/	/	/
O=C(O)c1ccc(/C=C/c2ccc3cccc(O)c3n2)cc1	8.0*	8	0	-31	-31	7	16*	6.2*
O=C(c1ccco1)N(Cc1cccnc1)C(c1ccccc1)c1nc2ccccc2[nH]1 (centres undefined)	8.6*	/	-5	-12	/	5	11*	6.1*
CCOC(=O)Cn1cc(CN2CCS(=O)(=O)N(Cc3ccc(F)cc3)C(C(=O)OC)C2)nn1 (centres undefined)	8.5*	/	/	-10	/	/	0	0
COc1ccc(NC(=S)NC(=O)c2ccc3c(c2)OCCO3)cc1	11*	4	-1	-32	-95	-6	1	11*
